# PNC inhibitor = inhibitors of perinucleolar compartment assembly | PC3M PTB-GFP, PNC prevalence imaging, 16 h; active compounds read low | activity change (PNC), negative = inhibition, % at 10 µM | hit rate 3.1% among 140,000 | AID 2417;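 active = readout at or below -70, meaning at least 70% loss of cells showing the perinucleolar compartment, a nuclear body marking cancer cells; inconclusive = readout between -30 and a set limit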;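 note: plate controls were DMSO wells for no effect and camptothecin positive control wells for full effect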
#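 PC3M cells stably expressing PTB-GFP, 750–1000 cells/well, treated 16 h at 37 °C with compound (23 nl of library stock), in duplicate. After paraformaldehyde fixation and Hoechst stain, imaged at 20x; PNC prevalence scored by image analysis.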
# IMPase cell inh = IMPase inhibition in cells | 120,000 tested, under 10 active | CHO-M1 cells, IP1 accumulation, HTRF TR-FRET ratio | P97697 | inhibition (IP1 accumulation), % at 46.1 µM; active = well fitted curve in the direction sought with a large enough effect in the signal ratio, not every such curve was filed as active; inconclusive = small, poorly fitted or top-dose-only effect, or a change in a side signal; inactive = no such curve, though single readings can be large or run the other way; the % refers to the signal ratio;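 note: cells stimulated with carbachol in lithium chloride buffer; plate controls were DMSO basal wells for no effect and reference inhibitor wells for full effect; higher means more IMPase inhibition seen as more IP1 and lower FRET ratio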
#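 Cellular IMPase inhibition is scored as a rise in cytosolic IP1, detected by competitive TR-FRET between d2-labelled IP1 and a europium anti-IP1 antibody. M1-expressing CHO cells were stimulated with carbachol for 30 min at 37C, with lithium (50 mM LiCl) present in the buffer.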
# ALDH1A1 block = blocks purified human ALDH1A1 activity; P00352; Purified ALDH1A1, NADH fluorescence, propionaldehyde substrate; Potency, µM (highest dose often 75.3 µM), for the others: at the top dose activity, negative = inhibition, usual class: inhibitors; hit rate 7.3% among 220,000; AID 1030; active = well fitted inhibition curve with a large enough effect, not every such curve was filed as active; inconclusive = small, poorly fitted or top-dose-only effect, or another doubt; inactive = no such curve, though single readings can be large or run the other way;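 note: potency is the fitted concentration of half-maximal effect; plate controls were no enzyme wells and a reference inhibitor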
# HPGD block = inhibitors of human 15-hydroxyprostaglandin dehydrogenase (HPGD); P15428; hit rate 4.3% among 150,000; Potency, µM, without a hit: top-dose activity change, negative = inhibition, most hits filed as inhibitors; purified HPGD, NADH fluorescence kinetic, PGE2 substrate; active = well fitted inhibition curve with a large enough effect, not every such curve was filed as active; inconclusive = small, poorly fitted or top-dose-only effect, or another doubt; inactive = no such curve, though single readings can be large or run the other way; note: potency is the fitted concentration of half-maximal effect
#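 20 nM HPGD preincubated 15 min at room temperature with compound in 50 mM Tris-HCl pH 8, 0.01% Tween 20. Started with 1 mM NAD+ and 30 uM prostaglandin E2; NADH fluorescence (360/450 nm) read 5 times over 30-s intervals, last minus first.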
# IMPase Li inh = cell-permeable IMPase inhibitors with lithium potentiation | hit rate 0.35% among 210,000 | AID 1457 | Potency, µM (series often up to 59.4 µM), without a hit: at the top dose activity, negative = IMPase inhibition, actives largely listed as inhibitors | CHO-M1 cells, IP1 TR-FRET (IP-One), carbachol + lithium;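 note: IP1 builds up when IMPase is blocked and the TR-FRET signal falls; potency is the fitted concentration of half-maximal effect; plate controls were basal vehicle for no effect and high inhibitor control for full effect; nearly all actives have a fitted effect of over 50% in size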
#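 CHO cells stably expressing M1 receptor (2000/well, cultured 16–30 h) treated 30 min at 37C with compound plus low lithium. Cytosolic IP1 by TR-FRET (665/620 ratio and 620 channel) after 10 min lysis; AC50 by Hill fit.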
# 12-hLO inh = inhibitors of human 12-lipoxygenase (ALOX12). P18054. purified 12-hLO, xylenol orange hydroperoxide absorbance. Potency, µM (top dose mostly 57.1 µM), inactives show at the highest dose activity change, negative = inhibition, actives largely listed as inhibitors. hit rate 0.12% among 150,000; note: potency is the fitted concentration of half-maximal effect; nearly all actives have a fitted effect of over 55% in size
# Target sequence (P18054 whole entry, looked up): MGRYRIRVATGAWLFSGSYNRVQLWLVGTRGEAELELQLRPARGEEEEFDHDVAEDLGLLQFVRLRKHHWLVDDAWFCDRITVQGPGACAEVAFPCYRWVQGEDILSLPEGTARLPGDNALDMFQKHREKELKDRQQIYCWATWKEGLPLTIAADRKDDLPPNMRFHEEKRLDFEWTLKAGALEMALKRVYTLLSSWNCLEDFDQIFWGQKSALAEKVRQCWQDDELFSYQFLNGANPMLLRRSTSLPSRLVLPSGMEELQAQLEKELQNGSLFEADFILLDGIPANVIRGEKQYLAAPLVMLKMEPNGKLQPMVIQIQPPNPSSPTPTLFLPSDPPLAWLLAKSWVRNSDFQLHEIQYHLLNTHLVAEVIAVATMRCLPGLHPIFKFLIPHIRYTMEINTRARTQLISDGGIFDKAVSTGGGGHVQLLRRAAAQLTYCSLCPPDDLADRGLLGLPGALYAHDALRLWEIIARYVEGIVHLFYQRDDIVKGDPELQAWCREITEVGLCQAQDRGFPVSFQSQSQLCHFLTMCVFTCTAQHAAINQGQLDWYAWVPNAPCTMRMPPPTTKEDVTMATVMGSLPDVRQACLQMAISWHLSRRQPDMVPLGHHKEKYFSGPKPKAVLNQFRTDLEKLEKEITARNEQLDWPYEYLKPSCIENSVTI
#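 Purified human 12hLO (150 nM), preincubated 15 min with compound, then 40 uM arachidonic acid for 30 min, room temperature, Hepes pH 7.0 with 0.01% Triton X-100. Hydroperoxide detected by ferrous iron/xylenol orange; 573/405 nm absorbance ratio gives reaction progress.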
# * marks the source's active call; other numbers are inactive results; ? = inconclusive; . = not tested or not shown; [ ] = another dose, or the depositor's remark. An excerpt weighted towards active compounds, which were near 11% of everything screened. Unless noted, calls come from the whole dose curve; as a rule, active = well fitted curve in the direction sought with a large enough effect; inconclusive = small, poorly fitted or top-dose-only effect, or another doubt; inactive = no such curve, though single readings can be large; an effect the other way counts as inactive or inconclusive. Unless noted, % is set by controls: 0 for no effect and ±100 for the full control effect.
SMILES,PNC inhibitor,IMPase cell inh,ALDH1A1 block,HPGD block,IMPase Li inh,12-hLO inh
Cc1ccc(-n2c(=O)c(C#N)cc3c(=O)n4cccc(C)c4nc32)cc1,-25,3,?,?,10µM*,4%
O/N=C/c1cc(Br)cc(Br)c1OCc1ccccc1,17,-2,11%,14µM*,9%[38.3 µM],-9%
CS(=O)(=O)N1CCN(C(=O)c2ccc(Cl)s2)CC1,.,.,-5%,.,-1%,.
Oc1c(C(Nc2nc3ccccc3s2)c2ccco2)ccc2cccnc12 (configuration not stated),10,1,0%,-5%,4%[38.3 µM],-14%
Cc1ccc2sc(NC(=O)CN3C(=O)c4ccccc4C3=O)nc2c1C,-119*,.,4%,-7%,16%,3%
COc1ccc(C2OC3C(CO)OC(n4cnc5c(=O)[nH]c(N)nc54)C3O2)cc1 (configuration not stated),.,.,2%,16µM*,6%,7%
NNC(=O)CCc1ccc(S(=O)(=O)N2CCOCC2)cc1,.,.,?,.,-4%,.
COc1ccc(NC(=O)COC(=O)/C=C/C(=O)OCC(=O)Nc2ccc(OC)c(Cl)c2)cc1Cl,27,.,11µM*,-14%,5%,2%
CCCN1C(=O)/C(=C/c2ccc(C)s2)NC1=S,?,17,8.9µM*,-16%,4%,-21%
CC(=O)c1c(C)nc2ccc(Br)cc2c1C(=O)O,-19,?,?,-11%,1µM*,-7%
CCn1cc(C(=O)NCC2CCCO2)c(=O)c2cc(S(=O)(=O)N(C)C)ccc21 (configuration not stated),22,-21,4%,-11%,-2%,0%
O=C(CNC(=S)N(Cc1ccccc1F)C1CCCCC1)NCC1CCCO1 (configuration not stated),.,.,7.1µM*,.,?,.
CC(=O)C1=C(C)NC(SCC(=O)c2ccccc2)=C(C#N)C1CC(C)C (configuration not stated),6,?,7.1µM*,32µM*,10µM*,-22%
Cc1nc2ccccn2c1C(=O)CSc1ccccc1,.,.,-14%,.,-4%,.
Cc1cccc(NS(=O)(=O)c2ccc(Cl)c(C(=O)O)c2)c1,.,.,14%,-9%,.,-3%
O=C(NCc1c(Cl)cccc1Oc1ccccc1)c1ccccc1,.,.,3%,.,.,.
C[C@@](N)(Cc1ccc(O)cc1)C(=O)O,.,6,-5%,-11%,0%,4%
CC(C)CC1(C(=O)NCC2CC2)C=CCN1C(=O)c1ccccc1 (configuration not stated),.,.,25µM*,18µM*,10%,-7%
Fc1ccccc1-c1nc(-c2ccccc2)oc1NC1CCCCC1,.,.,-15%,-9%,11%,4%
O=Cc1ccc(-c2cccc(C(=O)O)c2)o1,.,.,60%,.,-6%,.
COc1cccc(OCCn2cc(C(=O)c3ccco3)c3ccccc32)c1,33,9,22µM*,?,18%[38.3 µM],-5%
Cc1cc(CN(C)C(=O)c2cc(COc3ccc(F)cc3Cl)on2)n[nH]1,.,.,-10%,.,3%,.
O=C(O)[C@H]1CCCN1,.,.,9%,.,6%,.
COc1ccccc1Nc1nc(N)nc(CN2CCC(Cc3ccccc3)CC2)n1,?,3,13µM*,?,27%[38.3 µM],-3%
CC(C)OC(=O)c1ccc(NC(=O)c2cncc(Br)c2)cc1,.,.,18µM*,.,10%,.
SMILES,PNC inhibitor,IMPase cell inh,ALDH1A1 block,HPGD block,IMPase Li inh,12-hLO inh
Cc1ccc(NC(=O)c2ccccc2Br)c(C(=O)c2ccccc2)c1,.,14,.,.,.,.
COc1ccc(C(=O)NCc2nnc(SCC(=O)N3CCc4ccccc43)n2Cc2ccccc2)cc1,-100*,.,?,-17%,2%,-1%
O=C(O)c1cc([N+](=O)[O-])c(NCCC2=CCCCC2)c([N+](=O)[O-])c1,.,.,10µM*,.,9%,.
CCOc1ccc(NC(=O)CSc2nc3cccnc3n2CC)cc1,15,-1,-3%,-2%,2%[38.3 µM],0%
CC(C)(C)N/N=C/c1cc(Cl)cc([N+](=O)[O-])c1O,-9,.,8%,-26%,6%,-19%
N#Cc1c(-c2ccccc2Cl)cc(-c2ccccc2)[nH]c1=S,.,.,10µM*,.,-18%,.
CCCOc1ccc(N2C(=O)C3ON(c4ccccc4)C(c4ccc(O)c(OC)c4)C3C2=O)cc1 (configuration not stated),?,7,32µM*,-2%,-4%[38.3 µM],-5%
CCOC(=O)CSc1nc2ccccc2c(=O)n1Cc1ccco1,-4,7,?,-5%,2%[38.3 µM],-1%
C=CCn1c(SCC(=O)N2CCc3ccccc3C2)nc2ccccc2c1=O,6,-3,13µM*,-27%,11%[38.3 µM],1%
CCC(=O)Nc1ncnc2ncn(C(=O)CC)c12,.,.,13%[13.5 µM],-12%,-2%,0%[11.4 µM]
CCc1ccc2oc(-c3ccc(C)c(NC(=O)Cc4ccccc4)c3)nc2c1,.,-22,.,.,.,.
COc1ccc(Cc2nc(-c3ccc(NC(=O)c4cccnc4)cc3)no2)cc1,-126*,-1,12%,-12%,4%[38.3 µM],-5%
N#Cc1ccc(CN2CC3(CCN(C(=O)c4ccco4)CC3)C2)cc1,.,.,-10%,-8%,37%,2%
CC1(C)CC(=O)c2c(oc3ccc(NS(=O)(=O)c4ccc(C(=O)O)cc4)cc23)C1,.,.,9%,.,2%,.
CC1Cc2ccccc2N1C(=O)CSc1ccccc1 (configuration not stated),33,5,18µM*,-22%,4%[38.3 µM],-5%
COc1ccc2ncc(S(=O)(=O)c3ccccc3)c(N3CCC4(CC3)OCCO4)c2c1,2,6,7.9µM*,0%,15%,-11%
CCN1CCCc2cc(CN(CCN3CCOCC3)C(=S)Nc3cccc(OC)c3)ccc21,.,.,16µM*,.,14%,.
COc1ccc(C(=S)N2CCCCCC2)cc1,?,4,?,16µM*,-2%,-8%
CCn1c(/C=C/Nc2ccccc2)[n+](CC)c2cc(Cl)c(Cl)cc21,-96*,.,9%,-2%,16%,-1%
CC(C)=CCC/C(C)=C/CC/C(C)=C/CO,.,6,-11%,-7%,1%,-2%
O=C(c1ccccc1)N1CCN(S(=O)(=O)N2CCCCC2)CC1,?,-2,-1%,-4%,13%[38.3 µM],-5%
COCCN1C(=O)/C(=C/c2ccc(Oc3ccc([N+](=O)[O-])cn3)c(OC)c2)SC1=Nc1ccccc1,?,-8,0.4µM*,-15%,10%,1%
COc1cc(NS(C)(=O)=O)c(OC)cc1NC(=O)c1ccccc1,?,11,25µM*,-7%,26%[38.3 µM],1%

# From PubChem
